The values that follow come from PubChem BioAssay (Tox21).

Records with an inconclusive call do not appear. Activity calls are given as the source filed them. Unless noted, calls follow the shape of the full dose curve.

The nature of assay [1]: Nuclear factor erythroid 2-related factor 2/antioxidant responsive element (Nrf2/ARE) small molecule agonists: qHTS cell viability counter screen in human keratinocytes (AID 1919968; active = well fitted curve in the direction sought with a large enough effect in the repeat runs; an effect the other way counts as inactive or inconclusive; also: nearly all actives have a fitted effect of over 55% in size). In short, it runs like this: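 Measured as CellTiter-Fluor fluorescence, this readout tracks cytotoxicity in the same wells as the ARE-luciferase screen. HaCaT reporter cells (1,500/well) received compounds after a 5 h pre-incubation and were exposed for 23 h.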
A general note: qHTS replaces the single test concentration by a dilution series.

A short description of assay [2]: Nuclear factor erythroid 2-related factor 2/antioxidant responsive element (Nrf2/ARE) small molecule agonists: luciferase reporter gene qHTS assay in human keratinocytes (AID 1919969). Also: nearly all actives have a fitted effect of over 35% in size. Also: potency is read from the fitted curve at half-maximal effect. For orientation: Reporter assays use an easily measured gene product as a stand-in for the process of interest.
For assay [3], the target named is Gonadotropin-releasing hormone receptor (Homo sapiens) (UniProt P30968). Kind of assay: Human gonadotropin-releasing hormone receptor (GnRHR) small molecule agonists, calcium flux assay in GnRHR-HEK293 cells (AID 1920063). Also: nearly all actives have a fitted effect of over 35% in size. The method in brief:
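Fluorescence kinetics (480 nm excitation, 540 nm emission; 3 min, 1 s steps) report calcium mobilisation in human GnRHR-HEK293 cells in agonist mode. Dye incubation: 1 h, 37 C.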
In general terms: Calcium assays in cells follow changes in intracellular calcium, usually with a dye or a luminescent sensor.

In assay [4] the target is KiSS-1 receptor (Homo sapiens) (UniProt Q969F8). Description: Human kisspeptin (KISS1R) small molecule agonists, calcium flux assay in KISS1R-HEK293 cells (AID 1920064; active = well fitted curve in the direction sought with a large enough effect in the repeat runs; an effect the other way counts as inactive or inconclusive). The method in brief: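 Measures KISS1R agonism through calcium-sensitive dye fluorescence in stably transfected HEK293 cells, read for 3 min after pin-tool compound delivery; 15-point titrations in triplicate.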
Chain of KiSS-1 receptor (Homo sapiens) (Q969F8 whole entry, looked up): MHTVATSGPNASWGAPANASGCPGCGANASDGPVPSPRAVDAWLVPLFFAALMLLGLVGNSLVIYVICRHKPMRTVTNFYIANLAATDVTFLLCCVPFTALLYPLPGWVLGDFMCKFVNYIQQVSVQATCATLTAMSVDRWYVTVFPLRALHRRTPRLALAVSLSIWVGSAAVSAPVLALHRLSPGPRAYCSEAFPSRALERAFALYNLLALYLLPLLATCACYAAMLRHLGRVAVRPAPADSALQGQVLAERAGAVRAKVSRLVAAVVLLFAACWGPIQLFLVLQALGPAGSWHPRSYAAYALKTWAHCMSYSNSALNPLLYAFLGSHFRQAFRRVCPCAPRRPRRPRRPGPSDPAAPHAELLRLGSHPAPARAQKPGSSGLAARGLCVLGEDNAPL

Assay [5] is described as follows: G protein-coupled receptor (GPCR) small molecule agonists, calcium flux assay: HEK293 wild type cell line counter screen (AID 1920065). The method in brief: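 Readout: fluorescence at 480 nm excitation/540 nm emission, sampled at 1 s intervals for 3 min. Cells had been cultured 18 h, then dye-loaded 1 h at 37 C before compound or ATP addition.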
A short description of assay [6]: p53 small molecule agonists, cell-based qHTS assay with human liver microsomes: qHTS cell viability counter screen (AID 1963579). Also: nearly all actives have a fitted effect of over 45% in size. The method in brief: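 p53RE-bla cells, 4,000/well, dosed 5 hours after plating, with human liver microsomes (0.5 mg/mL final) plus NADPH (0.5 mg/mL final), 16 hours at 37 C. Viability read as CellTiter-Glo luminescence after 30 min at room temperature.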

The target of assay [7] is 5-hydroxytryptamine receptor 2A (Homo sapiens) (UniProt P28223). Description: 5-hydroxytryptamine receptor 2A (HTR2A) small molecule antagonists, cell-based qHTS assay (AID 1963586). Also: nearly all actives have a fitted effect of over 45% in size. Also: potency is read from the fitted curve at half-maximal effect. The method in brief: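 Antagonist-mode intracellular calcium assay: DOI (4 nM) added after 5 min compound pre-incubation at room temperature to dye-loaded HTR2A-CHO cells. Fluorescence followed for 3 min, sampled every second.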
Chain of 5-hydroxytryptamine receptor 2A (Homo sapiens) (P28223 whole entry, looked up): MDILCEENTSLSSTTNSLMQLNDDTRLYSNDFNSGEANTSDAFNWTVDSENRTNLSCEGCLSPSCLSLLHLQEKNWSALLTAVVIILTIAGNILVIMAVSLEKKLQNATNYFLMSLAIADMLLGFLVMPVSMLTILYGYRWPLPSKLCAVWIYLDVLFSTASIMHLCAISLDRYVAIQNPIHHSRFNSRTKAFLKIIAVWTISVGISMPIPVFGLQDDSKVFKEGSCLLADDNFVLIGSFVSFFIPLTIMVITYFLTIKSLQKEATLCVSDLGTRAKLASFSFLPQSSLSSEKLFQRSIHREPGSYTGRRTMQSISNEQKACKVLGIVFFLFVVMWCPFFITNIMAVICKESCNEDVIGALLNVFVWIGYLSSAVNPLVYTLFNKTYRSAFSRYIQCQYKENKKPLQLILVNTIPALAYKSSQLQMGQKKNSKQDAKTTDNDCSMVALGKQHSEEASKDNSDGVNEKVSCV

For assay [8] the target is unchanged. Kind of assay: 5-hydroxytryptamine receptor 2A (HTR2A) small molecule agonists, cell-based qHTS assay (AID 1963587). Also: nearly all actives have a fitted effect of over 30% in size. Also: potency is read from the fitted curve at half-maximal effect. In short, it runs like this: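 HTR2A-CHO cells, plated 18 h at 37 C/5% CO2, dye-loaded 1 h at 37 C; compounds in DMSO added by pin tool (agonist mode). Intracellular calcium flux read as kinetic fluorescence on FDSS over 2 min at 1 s intervals.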

The target of assay [9] is Muscarinic acetylcholine receptor M1 (Homo sapiens) (UniProt P11229). Description: Cholinergic receptor muscarinic 1 (CHRM1) small molecule antagonists, cell-based qHTS assay (AID 1963588). Also: nearly all actives have a fitted effect of over 40% in size. The method in brief: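 CHRM1-CHO calcium-flux assay, antagonist mode. Cells were seeded 18 h, dye-loaded 1 h at 37 C and given compound for 5 min at RT, then acetylcholine was added at 50nM. FDSS fluorescence was read 3 min; 15 concentrations, three runs.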
Chain of Muscarinic acetylcholine receptor M1 (Homo sapiens) (P11229 whole entry, looked up): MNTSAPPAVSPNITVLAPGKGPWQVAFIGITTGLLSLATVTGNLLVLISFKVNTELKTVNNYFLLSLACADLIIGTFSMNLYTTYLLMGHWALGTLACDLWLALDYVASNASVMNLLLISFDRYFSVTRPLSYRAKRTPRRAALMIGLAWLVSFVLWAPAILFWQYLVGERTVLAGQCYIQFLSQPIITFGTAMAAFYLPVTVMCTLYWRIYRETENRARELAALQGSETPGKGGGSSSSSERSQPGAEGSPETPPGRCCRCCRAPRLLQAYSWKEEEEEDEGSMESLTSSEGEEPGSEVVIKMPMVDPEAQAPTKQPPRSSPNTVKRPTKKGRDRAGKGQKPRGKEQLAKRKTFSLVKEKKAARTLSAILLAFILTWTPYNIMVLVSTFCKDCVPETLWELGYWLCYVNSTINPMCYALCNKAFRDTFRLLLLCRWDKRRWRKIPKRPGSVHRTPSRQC

Assay [10] has the same target. Kind of assay: Cholinergic receptor muscarinic 1 (CHRM1) small molecule agonists, cell-based qHTS assay (AID 1963589). Also: nearly all actives have a fitted effect of over 35% in size. The method in brief:
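Each compound was tested at 15 concentrations across three independent runs on dye-loaded CHO cells stably expressing human CHRM1, reading intracellular calcium fluorescence kinetically at 1 sec intervals.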

The nature of assay [11]: cAMP Responsive Elements (CRE) small molecule agonists, cell-based qHTS assay (AID 1963590). The method in brief:
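Cell line: CRE-bla HEK 293T; medium DMEM/10% dialyzed FBS/0.1 mM NEAA/1 mM pyruvate/25 mM HEPES; 3 h compound exposure; beta-lactamase FRET readout after 2 h substrate loading at RT.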

The nature of assay [12]: cAMP Responsive Elements (CRE) small molecule antagonists, cell-based qHTS assay (AID 1963591; active = well fitted inhibition curve with a large enough effect in the signal ratio in the repeat runs, not every such curve was filed as active; the % refers to the signal ratio). In short, it runs like this:
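Inhibition of NKH477-driven (0.25 uM final) CRE-beta-lactamase signal in HEK293T cells, 3 h compound exposure at 37 °C, detected by FRET substrate fluorescence.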

In assay [13] the target is Beta-2 adrenergic receptor (Homo sapiens) (UniProt P07550). Kind of assay: Adrenergic beta2 receptor (ADRB2) small molecule antagonists, cell-based qHTS assay (AID 1963592). Also: series mostly up to about 92 µM; nearly all actives have a fitted effect of over 50% in size. The method in brief:
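Cells (CHO, stable ADRB2 overexpression) incubated 18-20hr at 37C; compounds added from DMSO; agonist mix (1nM isoproterenol, 100uM IBMX, 25uM Ro-20-1724) added; 0.5hr RT; d2-cAMP and anti-cAMP-cryptate added; 1hr RT; 665/615 nm read.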

In assay [14] the target is D(2) dopamine receptor (Homo sapiens) (UniProt P14416). Kind of assay: Dopamine D2 receptor (DRD2) small molecule agonists, cell-based qHTS assay (AID 1963594). Also: nearly all actives have a fitted effect of over 35% in size. Also: potency is read from the fitted curve at half-maximal effect. In short, it runs like this: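 HEK293 cells stably expressing DRD2 were cultured 24 h at 37 C, then given Ro20-1724 (0.1 mM final) and compounds for 10 min at room temperature. NKH477 (200nM) was then added for 30 min. cAMP was read by HTRF.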
Chain of D(2) dopamine receptor (Homo sapiens) (P14416 whole entry, looked up): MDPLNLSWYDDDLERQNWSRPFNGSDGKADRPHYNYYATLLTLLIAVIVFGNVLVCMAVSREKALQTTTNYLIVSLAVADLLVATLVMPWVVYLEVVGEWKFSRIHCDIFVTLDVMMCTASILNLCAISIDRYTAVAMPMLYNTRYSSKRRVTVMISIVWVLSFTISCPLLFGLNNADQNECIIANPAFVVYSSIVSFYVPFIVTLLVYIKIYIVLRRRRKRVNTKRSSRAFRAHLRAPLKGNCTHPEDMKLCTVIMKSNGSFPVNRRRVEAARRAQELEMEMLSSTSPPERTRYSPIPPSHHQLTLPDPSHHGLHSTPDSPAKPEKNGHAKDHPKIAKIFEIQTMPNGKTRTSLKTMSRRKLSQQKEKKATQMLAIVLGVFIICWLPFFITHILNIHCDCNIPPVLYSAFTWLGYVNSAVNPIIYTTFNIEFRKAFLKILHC

The target is the same in assay [15]. Kind of assay: Dopamine D2 receptor (DRD2) small molecule antagonists, cell-based qHTS assay (AID 1963595; active = well fitted inhibition curve with a large enough effect in the signal ratio in the repeat runs, with a control signal flat; the % refers to the signal ratio). In short, it runs like this: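 Readout: HTRF cAMP, cAMP-d2 competing with cellular cAMP for anti-cAMP cryptate, read after 1 h. Cells: DRD2-HEK293. Conditions: 0.1 mM Ro20-1724, 12 nM quinpirole, 200 nM NKH477, 30 min RT.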
Assay [16] can be described thus: p53 small molecule agonists, cell-based qHTS assay with rat liver microsomes: qHTS cell viability counter screen (AID 1963580). Also: nearly all actives have a fitted effect of over 45% in size. In short, it runs like this:
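In HCT-116 cells carrying a p53 response element-bla reporter, compounds were metabolically activated in situ by rat liver microsomes with NADPH over 16 h. Cell ATP content then served as the cytotoxicity measure.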

Assay [17] can be described thus: p53 small molecule agonists, cell-based qHTS assay: qHTS cell viability counter screen (AID 1963581). Also: nearly all actives have a fitted effect of over 45% in size. Also: potency is read from the fitted curve at half-maximal effect. In short, it runs like this: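 In the same plates used for the p53 bla reporter, HCT-116 cells given compounds for 16 h at 37 C received CellTiter-Glo; luminescence was recorded 30 min later at room temperature.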
Assay [18] is described as follows: p53 small molecule agonists, cell-based qHTS assay (AID 1963582; active = well fitted activation curve with a large enough effect in the signal ratio in the repeat runs, not every such curve was filed as active; the % refers to the signal ratio). In short, it runs like this:
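Compounds are pin-transferred in DMSO onto p53RE-bla cells and incubated 16 h at 37 C. The B/G FRET beta-lactamase substrate is then applied for 2 h at RT and fluorescence recorded.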

In assay [19] the target is Beta-2 adrenergic receptor (Homo sapiens) (UniProt P07550). Description: Adrenergic beta2 receptor (ADRB2) small molecule agonists, cell-based qHTS assay (AID 1963593).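 Also: CHO cells stably overexpressing human ADRB2.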 The method in brief:
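CHO cells stably over-expressing ADRB2 were plated overnight at 37C, then dosed with compounds plus a stimulation mix containing 100uM IBMX and 25uM Ro-20-1724 for 0.5hr at room temperature. cAMP was measured by HTRF competition, 1hr.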

Chain of Beta-2 adrenergic receptor (Homo sapiens) (P07550 whole entry, looked up): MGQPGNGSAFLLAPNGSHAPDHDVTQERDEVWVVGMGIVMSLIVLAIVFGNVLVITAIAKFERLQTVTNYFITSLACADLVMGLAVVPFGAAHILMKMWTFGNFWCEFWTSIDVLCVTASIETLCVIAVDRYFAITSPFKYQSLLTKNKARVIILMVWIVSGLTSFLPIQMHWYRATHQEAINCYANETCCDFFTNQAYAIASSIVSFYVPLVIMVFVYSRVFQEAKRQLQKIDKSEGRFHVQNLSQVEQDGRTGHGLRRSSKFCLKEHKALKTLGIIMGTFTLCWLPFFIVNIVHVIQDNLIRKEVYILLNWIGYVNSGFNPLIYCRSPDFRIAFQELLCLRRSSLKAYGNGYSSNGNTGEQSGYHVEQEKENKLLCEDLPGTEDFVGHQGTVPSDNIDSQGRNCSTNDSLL
Chain of Gonadotropin-releasing hormone receptor (Homo sapiens) (P30968 whole entry, looked up): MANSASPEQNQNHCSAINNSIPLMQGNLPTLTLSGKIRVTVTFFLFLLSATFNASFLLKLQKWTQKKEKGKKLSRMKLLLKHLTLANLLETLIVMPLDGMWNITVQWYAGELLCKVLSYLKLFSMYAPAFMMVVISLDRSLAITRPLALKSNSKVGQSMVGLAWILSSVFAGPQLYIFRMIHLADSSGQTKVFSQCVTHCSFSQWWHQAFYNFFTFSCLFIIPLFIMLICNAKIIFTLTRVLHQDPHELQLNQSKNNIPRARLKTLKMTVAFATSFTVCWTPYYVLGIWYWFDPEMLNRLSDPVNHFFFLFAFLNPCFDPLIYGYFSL

On to `CN(C)C1CCCCC1`, for which the Potency result in assay [1], in assay [2], in assay [3], in [4], in assay [5] and in assay [6] was “inactive” in each case. The Potency entry in [7], in assay [8], in [9], in assay [10], in assay [11] and in assay [12] was “inactive” each time. The Potency entry in [13], in assay [14] and in assay [15] was “inactive” in each case.

For `COc1c2c(cc3c1OCO3)CCN(C)C2`, the Potency entry in assay [1], in assay [2], in [3], in [4], in assay [5] and in [16] was “inactive” each time. The Potency result in [17], in [9], in [10], in assay [11], in assay [12] and in assay [13] was “inactive” in each case. Further, in assay [15], the Potency entry was “inactive”. In addition, the Potency in assay [7] is 16.3 µM (active); in assay [8], 1.2 µM (active); in [14] it was 6.68 µM (active).

With `c1ccc2nc(N3CCNCC3)ccc2c1`, the Potency entry in [1], in assay [2], in [3], in assay [4], in assay [5] and in assay [6] was “inactive” in each case. The Potency result in [16], in [9], in assay [11], in [12], in assay [13] and in assay [14] was “inactive” throughout. In addition, the Potency result in assay [15] was “inactive”. Further, the figures for the Potency in [7] and in [8] were 0.0033 µM (active) and 0.0048 µM (active), respectively.

Take `BrCC1CO1` (centres undefined): the Potency result in assay [1], in assay [2], in [3], in [4], in assay [5] and in [6] was “inactive” each time. In addition, the Potency entry in assay [16], in [7], in assay [8], in assay [9], in assay [10] and in assay [11] was “inactive” throughout. For the same molecule, the Potency entry in assay [12], in assay [13], in assay [14] and in assay [15] was “inactive” in each case.

As to `O=[N+]([O-])c1cccc2c([N+](=O)[O-])cccc12`, the Potency entry in [1], in assay [3], in assay [4], in assay [5], in [16] and in assay [8] was “inactive” each time. The Potency entry in assay [9], in assay [10], in [13], in [14] and in [15] was “inactive” throughout. Moreover, the Potency was 61.4 µM (active) in assay [2] and 23.1 µM (active) in [17].

Regarding `ClC(Cl)C(Cl)Cl`, the Potency entry in assay [1], in assay [2], in assay [3], in [4], in assay [5] and in assay [16] was “inactive” each time. Also, the Potency result in assay [17], in assay [18], in assay [7], in assay [8], in assay [9] and in assay [10] was “inactive” in each case. Moreover, the Potency entry in assay [11], in assay [12] and in [19] was “inactive” in each case.

Take `Nc1ccc([N+](=O)[O-])cc1[N+](=O)[O-]`: the Potency result in [1], in [2], in [3], in assay [4], in [5] and in assay [16] was “inactive” in each case. Besides, the Potency entry in [8], in assay [9], in [11], in assay [12] and in [15] was “inactive” throughout.

As to `CCC(C)(C)O`, the Potency result in assay [1], in [2], in assay [3], in assay [4], in assay [5] and in assay [6] was “inactive” in each case. Moreover, the Potency entry in assay [7], in assay [8], in [9], in assay [11], in assay [12] and in [13] was “inactive” each time. The Potency entry in assay [19] and in [14] was “inactive” throughout.

For the molecule `Nc1cc2c3c(c1)C(c1ccccc1)=N[C@@H](NC(=O)c1cccnc1)C(=O)N3CC2`, the Potency result in [1], in [2], in assay [3], in assay [4], in [5] and in [16] was “inactive” each time. The Potency result in assay [7], in assay [8], in assay [9], in [10], in assay [11] and in [19] was “inactive” each time. For the same molecule, the Potency entry in [14] and in [15] was “inactive” each time.
